Measurements taken from the supplement of paper PMC12282887.
± gives the standard deviation of the averaged measurements.

Key:
Assay in all cases: promoter activity interaction Z-score (Lux/OD deviation from empty-vector control); higher = stronger promoter induction by the compound
[1] = system: E. coli BW25113 acrABp lux reporter
Method in brief: (§1)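 Low-copy luxCDABE promoter reporters were carried by E. coli BW25113, either wild type or lacking one of three genes, grown in 40 µl LB Lennox in 384-well plates at 37°C. Each compound was run at four 1:2 dilutions in biological duplicates, with OD600 and luminescence read every 30 min for 12 h. Integration used 0–8 h for wild type and 1–9 h for deletion strains, and wells under 10% of the median growth value were removed. Luminescence normalised to growth was fitted against a control, and the Z-transformed residual is the score.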

[2] = system: E. coli BW25113 micFp lux reporter
Method in brief: as §1

[3] = system: E. coli BW25113 ompFp lux reporter
Method in brief: as §1

[4] = 0.47 µg/ml, genetic background: wild type
[5] = 0.47 µg/ml, genetic background: ΔmarA
[6] = 0.47 µg/ml, genetic background: Δrob
[7] = 0.47 µg/ml, genetic background: ΔsoxS
[8] = 0.93 µg/ml, genetic background: wild type
[9] = 0.93 µg/ml, genetic background: ΔmarA
[10] = 0.93 µg/ml, genetic background: Δrob
[11] = 0.93 µg/ml, genetic background: ΔsoxS
[12] = 1.9 µg/ml, genetic background: wild type
[13] = 1.9 µg/ml, genetic background: ΔmarA
[14] = 1.9 µg/ml, genetic background: Δrob
[15] = 1.9 µg/ml, genetic background: ΔsoxS
[16] = 3.7 µg/ml, genetic background: wild type
[17] = 3.7 µg/ml, genetic background: ΔmarA
[18] = 3.7 µg/ml, genetic background: Δrob
[19] = 3.7 µg/ml, genetic background: ΔsoxS

CC1(C)S[C@@H]2[C@H](NC(=O)Cc3ccccc3)C(=O)N2[C@H]1C(=O)O [Penicillin G]
promoter activity interaction Z-score [1, 4]: -0.119 ± 0.09 | promoter activity interaction Z-score [1, 5]: -0.131 ± 0.52 | promoter activity interaction Z-score [1, 6]: 0.0104 ± 0.26 | promoter activity interaction Z-score [1, 7]: 0.211 ± 0.039 | promoter activity interaction Z-score [1, 8]: -0.14 ± 0.13 | promoter activity interaction Z-score [1, 9]: 0.592 ± 0.63 | promoter activity interaction Z-score [1, 10]: 0.28 ± 0.04 | promoter activity interaction Z-score [1, 11]: 0.575 ± 0.16 | promoter activity interaction Z-score [1, 12]: -0.0936 ± 0.033 | promoter activity interaction Z-score [1, 13]: 0.128 ± 0.61 | promoter activity interaction Z-score [1, 14]: -0.00373 ± 0.015 | promoter activity interaction Z-score [1, 15]: 0.229 ± 0.28 | promoter activity interaction Z-score [1, 16]: 0.0671 ± 0.041 | promoter activity interaction Z-score [1, 17]: 0.328 ± 0.92 | promoter activity interaction Z-score [1, 18]: 0.156 ± 0.023 | promoter activity interaction Z-score [1, 19]: 0.14 ± 0.13 | promoter activity interaction Z-score [2, 4]: -0.185 ± 0.12 | promoter activity interaction Z-score [2, 5]: -0.107 ± 0.0057 | promoter activity interaction Z-score [2, 6]: -0.126 ± 0.1 | promoter activity interaction Z-score [2, 7]: -0.069 ± 0.047 | promoter activity interaction Z-score [2, 8]: -0.247 ± 0.14 | promoter activity interaction Z-score [2, 9]: -0.0395 ± 0.093 | promoter activity interaction Z-score [2, 10]: -0.135 ± 0.1 | promoter activity interaction Z-score [2, 11]: 0.069 ± 0.064 | promoter activity interaction Z-score [2, 12]: -0.228 ± 0.13 | promoter activity interaction Z-score [2, 13]: 0.0369 ± 0.038 | promoter activity interaction Z-score [2, 14]: -0.142 ± 0.026 | promoter activity interaction Z-score [2, 15]: 0.21 ± 0.0048 | promoter activity interaction Z-score [2, 16]: -0.333 ± 0.01 | promoter activity interaction Z-score [2, 17]: -0.118 ± 0.043 | promoter activity interaction Z-score [2, 18]: -0.11 ± 0.08 | promoter activity interaction Z-score [2, 19]: -0.156 ± 0.19 | promoter activity interaction Z-score [3, 4]: 0.195 ± 0.027 | promoter activity interaction Z-score [3, 5]: -0.0479 ± 0.074 | promoter activity interaction Z-score [3, 6]: -0.032 ± 0.25 | promoter activity interaction Z-score [3, 7]: 0.447 ± 0.11 | promoter activity interaction Z-score [3, 8]: 0.206 ± 0.52 | promoter activity interaction Z-score [3, 9]: 0.589 ± 0.67 | promoter activity interaction Z-score [3, 10]: 0.432 ± 0.096 | promoter activity interaction Z-score [3, 11]: 0.381 ± 0.3 | promoter activity interaction Z-score [3, 12]: -0.392 ± 0.093 | promoter activity interaction Z-score [3, 13]: 0.0358 ± 0.0037 | promoter activity interaction Z-score [3, 14]: 0.00513 ± 0.15 | promoter activity interaction Z-score [3, 15]: 0.64 ± 0.076 | promoter activity interaction Z-score [3, 16]: 0.719 ± 0.27 | promoter activity interaction Z-score [3, 17]: 1.16 ± 0.19 | promoter activity interaction Z-score [3, 18]: 1.35 ± 0.66 | promoter activity interaction Z-score [3, 19]: 1.7 ± 0.7
